Data as given in PubChem BioAssay (NCATS).
Inconclusive results are not listed. Calls of active or inactive are those of the source. Calls come from the whole dose curve; as a rule, active = well fitted curve in the direction sought with a large enough effect; inconclusive = small, poorly fitted or top-dose-only effect, or another doubt; inactive = no such curve, though single readings can be large; an effect the other way counts as inactive or inconclusive. Where a SMILES comes first, the peptide text is derived from it. Bridges are numbered along the chain shown (N, C = ends). [ ]: non-standard residue; d: D form. hArg = N=C(N)NCCCC[C@H](N)C(=O)O; Mpa = O=C(O)CCS

Columns and labels:
MCC-13 = test: qHTS assay to identify novel small-molecules to repurpose for Merkel cell carcinoma treatment (AID 1296009); conditions: MCC and control cell lines, CellTiter-Glo viability, 72 h; series mostly up to 46 µM; note: nearly all actives have a fitted effect of over 60% in size
Procedure, shortened: (§1)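 Dose-response viability screen; 72 hr exposure at 37 degree celsius; CellTiter-Glo added, 10 min room temperature, luminescence read; RLUs scaled between no-cell and DMSO wells.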

MCC-26 = test: as above; conditions: MCC and control cell lines, CellTiter-Glo viability, 72 h; series mostly up to 46 µM
Procedure, shortened: as §1

MKL-1 = test: as above; conditions: MCC and control cell lines, CellTiter-Glo viability, 72 h; series mostly up to 46 µM
Procedure, shortened: as §1

MKL-2 = test: as above; conditions: MCC and control cell lines, CellTiter-Glo viability, 72 h; series mostly up to 46 µM
Procedure, shortened: as §1

NIH3T3 = test: as above; conditions: MCC and control cell lines, CellTiter-Glo viability, 72 h; at 44.8 µM (top of the series) unless noted
Procedure, shortened: as §1

UISO = test: as above; conditions: MCC and control cell lines, CellTiter-Glo viability, 72 h; series mostly up to 46 µM
Procedure, shortened: as §1

WaGa = test: as above; conditions: MCC and control cell lines, CellTiter-Glo viability, 72 h; series mostly up to 46 µM
Procedure, shortened: as §1

C33A = test: Primary qHTS to identify gynecologic anti-cancer compounds using libraries of approved drugs and bioactive compounds (AID 1345084); conditions: Gynecologic cancer cell panel viability, ATPlite luminescence, 48 h; series mostly up to 57.5 µM; note: nearly all actives have a fitted effect of over 55% in size
Procedure, shortened: (§2)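 Cell viability after 48 h drug treatment, ATPlite luminescence readout; five doses.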

CAOV3 = test: as above; conditions: Gynecologic cancer cell panel viability, ATPlite luminescence, 48 h; series mostly up to 57.5 µM
Procedure, shortened: as §2

CASKI = test: as above; conditions: Gynecologic cancer cell panel viability, ATPlite luminescence, 48 h; series mostly up to 57.5 µM
Procedure, shortened: as §2

Es-2 = test: as above; conditions: Gynecologic cancer cell panel viability, ATPlite luminescence, 48 h; series mostly up to 57.5 µM
Procedure, shortened: as §2

HeLa = test: as above; conditions: Gynecologic cancer cell panel viability, ATPlite luminescence, 48 h; series mostly up to 57.5 µM
Procedure, shortened: as §2

Hek293T = test: as above; conditions: Gynecologic cancer cell panel viability, ATPlite luminescence, 48 h, control line for the selectivity index; series mostly up to 57.5 µM
Procedure, shortened: as §2

JEG-3 = test: as above; conditions: Gynecologic cancer cell panel viability, ATPlite luminescence, 48 h; series mostly up to 57.5 µM
Procedure, shortened: as §2

OV90 = test: as above; conditions: Gynecologic cancer cell panel viability, ATPlite luminescence, 48 h; series mostly up to 57.5 µM
Procedure, shortened: as §2

PA-1 = test: as above; conditions: Gynecologic cancer cell panel viability, ATPlite luminescence, 48 h; series mostly up to 57.5 µM
Procedure, shortened: as §2

Tov-21-G = test: as above; conditions: Gynecologic cancer cell panel viability, ATPlite luminescence, 48 h; series mostly up to 57.5 µM
Procedure, shortened: as §2

Tov112D = test: as above; conditions: Gynecologic cancer cell panel viability, ATPlite luminescence, 48 h; series mostly up to 57.5 µM
Procedure, shortened: as §2

SKOV3 = test: as above; conditions: Gynecologic cancer cell panel viability, ATPlite luminescence, 48 h; series mostly up to 57.5 µM
Procedure, shortened: as §2

Measured: Potency

O=C(CCBr)N1CCN(C(=O)CCBr)CC1
inactive: MCC-13 | MCC-26 | MKL-1 | MKL-2 | NIH3T3 | UISO | WaGa | C33A | CAOV3 | CASKI | Es-2 | HeLa | Hek293T | JEG-3 | OV90 | PA-1 | Tov-21-G | Tov112D

CCCCCC(N)=O
inactive: MCC-13 | MCC-26 | MKL-1 | MKL-2 | NIH3T3 | UISO | WaGa | C33A | CASKI | Es-2 | HeLa | Hek293T | JEG-3 | OV90 | PA-1 | SKOV3 | Tov-21-G | Tov112D

NS(=O)(=O)c1ccc(NC(=O)CCC(=O)O)cc1
inactive: MCC-13 | MCC-26 | MKL-1 | MKL-2 | NIH3T3 | UISO | WaGa | C33A | CAOV3 | CASKI | Es-2 | HeLa | Hek293T | JEG-3 | OV90 | PA-1 | SKOV3 | Tov-21-G | Tov112D

NC(=O)N[C@@H](CCC(=O)O)C(=O)O
inactive: MCC-13 | MCC-26 | MKL-1 | MKL-2 | NIH3T3 | UISO | WaGa | C33A | CAOV3 | CASKI | Es-2 | Hek293T | JEG-3 | OV90 | SKOV3

Cc1cc(=O)[nH]c(=S)[nH]1
inactive: MCC-13 | MCC-26 | MKL-1 | MKL-2 | NIH3T3 | UISO | WaGa | C33A | CASKI | Es-2 | HeLa | Hek293T | JEG-3 | OV90 | PA-1 | Tov-21-G | Tov112D

CCCCCCCCCCCCCCCCCCO
inactive: MCC-13 | MCC-26 | MKL-1 | MKL-2 | NIH3T3 | UISO | WaGa | C33A | CAOV3 | CASKI | Es-2 | HeLa | Hek293T | JEG-3 | OV90 | SKOV3 | Tov-21-G | Tov112D

CCOC(N)=O
inactive: MCC-13 | MCC-26 | MKL-1 | MKL-2 | NIH3T3 | UISO | WaGa | C33A | CASKI | Es-2 | HeLa | Hek293T | JEG-3 | OV90 | PA-1 | SKOV3 | Tov-21-G | Tov112D

O=c1[nH]c2cc(C(F)(F)F)c(N3CCOCC3)cc2n(CP(=O)(O)O)c1=O
inactive: MCC-13 | MCC-26 | MKL-1 | MKL-2 | NIH3T3 | UISO | WaGa | C33A | CASKI | Es-2 | HeLa | Hek293T | JEG-3 | OV90 | PA-1 | SKOV3 | Tov-21-G | Tov112D

CC(=O)N1C[C@H](O)C[C@H]1C(=O)O
inactive: MCC-13 | MCC-26 | MKL-1 | MKL-2 | NIH3T3 | UISO | WaGa | C33A | CAOV3 | CASKI | Es-2 | HeLa | Hek293T | JEG-3 | OV90 | PA-1 | Tov-21-G | Tov112D

Cc1ncc(CO)c(CN)c1O
inactive: MCC-13 | MCC-26 | MKL-1 | MKL-2 | NIH3T3 | UISO | WaGa | C33A | CAOV3 | CASKI | Es-2 | HeLa | Hek293T | Tov-21-G | Tov112D

C=CCN1C[C@H](C(=O)N(CCCN(C)C)C(=O)NCC)C[C@@H]2c3cccc4[nH]cc(c34)C[C@H]21
inactive: MCC-13 | MCC-26 | MKL-1 | MKL-2 | NIH3T3 | UISO | WaGa | C33A | CAOV3 | CASKI | Es-2 | HeLa | Hek293T | JEG-3 | OV90 | PA-1 | SKOV3 | Tov-21-G | Tov112D

CCOC(=O)[C@H](CCc1ccccc1)N[C@@H](C)C(=O)N1CCC[C@H]1C(=O)O
inactive: MCC-13 | MCC-26 | MKL-1 | MKL-2 | NIH3T3 | UISO | WaGa | C33A | CASKI | Es-2 | HeLa | Hek293T | JEG-3 | OV90 | PA-1 | SKOV3 | Tov-21-G | Tov112D

Cc1c(N(C)C)c(=O)n(-c2ccccc2)n1C
inactive: MCC-13 | MCC-26 | MKL-1 | MKL-2 | UISO | WaGa | C33A | CAOV3 | CASKI | Es-2 | HeLa | Hek293T | JEG-3 | OV90 | PA-1 | SKOV3 | Tov-21-G | Tov112D

O=C(O)Cc1ccc(CCNS(=O)(=O)c2ccc(Cl)cc2)cc1
inactive: MCC-13 | MCC-26 | MKL-1 | MKL-2 | UISO | WaGa | C33A | CAOV3 | CASKI | Es-2 | HeLa | Hek293T | JEG-3 | OV90 | PA-1 | SKOV3 | Tov-21-G | Tov112D

NC(=O)[C@@H]1CSSCCC(=O)N[C@@H](CCCCN=C(N)N)C(=O)NCC(=O)N[C@@H](CC(=O)O)C(=O)N[C@@H](Cc2c[nH]c3ccccc23)C(=O)N2CCC[C@H]2C(=O)N1 ([Mpa][hArg]GDWPC-NH2; disulfide 1-7)
inactive: MCC-13 | MCC-26 | MKL-1 | MKL-2 | UISO | WaGa | C33A | CAOV3 | CASKI | Es-2 | HeLa | Hek293T | JEG-3 | OV90 | PA-1 | SKOV3 | Tov-21-G | Tov112D
